According to the supplement of paper PMC6555819:

System: VDR homodimer (NR concentration 270 nM)
Test: PBM binding z-score (relative to random genomic background probes); higher = stronger binding; sequences stand for … in GC…GCGATTGACAGCGTAGAATGAAGG
Method in brief: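 Custom Agilent 4×180K protein-binding microarrays carried double-stranded probes, each with a 34-nt variable region. These regions held direct-repeat seeds, single-nucleotide variants, half-site ablations and random human genomic background sequences. Ligand-free nuclear receptor dimers were incubated on the arrays for 1 h, antibodies against each partner (one per run) detected binding, and scanned fluorescence was regression-normalized. Binding z-scores take the random background probes as reference.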

Sequence | PBM binding z-score
CATACAGGGTCAGCTAGGCCAGAGTGGGGACGGC | 1.59
CGTCCAAGGTCAAATGTCAGTGAAGAGATGACGG | 2.75
ATATGTAGGTTACATCCGGCTCATTCAGGCTATG | 0.27
CCTTACGGGTCAAGGTTAGAGCACGGGTGGTACG | 1.05
AGAATGAGGTTATTCAGATCAGGGAATTGCGGTC | 1.53
AGAACGAGGGCAATGAGATGATAGCACGGGTGGC | 0.718
CATAGAGGGTCAGCTAGGCCAGAGTAGGGACGGC | 0.395
CCTATTAGTTGACCATAAAGGCAACCGAAGCTCG | 0.626
TGAATGAGGTTAAAGATCAGGCAACGTGGCGTCG | 0.286
CGCCCAAGGTCAAGGTCAGTGAAAGAGACTCGAA | 2.96
GCTAGCAGGTCATTTGGGTCACTCAATGACGGGC | 3.25
ATCTCTAGGTAAAGATAGGTCAGTGAATGCAAAT | 0.412
CCAGACAGGTGCAAGGTAACTCAGTCTGGTACGC | 0.489
AGTCAAAGTTCAGGACCAGGTAACGTAAAGCACG | 1.72
GCAGACAGGTGAAACGCAGGTACCTCAGGGTGGC | -0.935
CATCCAGGGTCAGCTAGGCCAGAGTAGGGACGGC | 1.51
TGAATGTGGTTAAAGATCAGGGAACGTGGCGTCG | -0.00679
TCTAGTTGGTCACGGAGGCCACACACGACGGGTA | 0.2
TTACCATGGTGAAAGGTCGTTGATGCACGCCTTG | 1.19
TCTAATTGGTCAAAGGTCACACACTCGAAATGCG | 3.16

Sequence | PBM binding z-score
GCGACTGGGGCATAGCAGGTTACCATAAGGTTGG | -0.335
CCTAGCAGGCCAATCTTGGTCACTCAAGGCTTGA | -0.655
TCATATACGTAAACAGGTGAAAGTCCGTAAGTTA | 0.357
CCTACTGGCCCATTCAGAGGTCATTGATCATATG | 3.87
ATCTCTAGGTAACAAGTTCAGTTAAAGAGAGGAC | 2.34
GCTAGCAGGCCCTTTGGGTCACTCAATGACGGGC | -0.37
ACTAGCAGGCCAAGTTTGGGTCACTCAAACAAAG | 0.495
ACAGACAGGTGATGAAGGAAACTCAGGCTATCAT | -0.33
ATCTCTAGGTACCAAGTTCAGTGAAAGAGAGGAC | 2.26
GCGACTGGGGCATCAGCAGGTCACCATAACTTAA | 0.619
TCTATTAGTTGATTAGGGCTACCGAAACAGCGGA | 0.356
ACTAGTTGGTCAGCAGAGGTCACACACAATTCGG | 3.3
ATTGAAAGGTCGAAGGTGAGTATACCCACCCGAA | 0.982
TCTAGCAGGCCAGAGGGTCACGCAAGAGGTACGG | 0.674
TCTAGTTGGTCAAAGGTCGCACACTCGAAATGCG | 1.26
GCTGCTAGGTCAACTGATGGTCAGCTCAAGCTCG | 0.00206
CGCCAAAGTTCAACTAAGGTAACGTAAAGCACGC | 3.81
TCAGACAGGTGAAGTTAACTCAGGTACGCAGTCG | 0.404
ATATGTAGGTTAAGGGTCATACAGGTTGGTTCGC | 4.2
